In the supplement of paper PMC10849652 one finds log2 fold change data, which are given here for eleven targets.

The full data set covers some 7,900 targets. This sample favours those with a hit. About 0.6% of all pairs of compound and target were hits.

Sequence of UniProt Q86UA6 (Q86UA6 whole entry, looked up): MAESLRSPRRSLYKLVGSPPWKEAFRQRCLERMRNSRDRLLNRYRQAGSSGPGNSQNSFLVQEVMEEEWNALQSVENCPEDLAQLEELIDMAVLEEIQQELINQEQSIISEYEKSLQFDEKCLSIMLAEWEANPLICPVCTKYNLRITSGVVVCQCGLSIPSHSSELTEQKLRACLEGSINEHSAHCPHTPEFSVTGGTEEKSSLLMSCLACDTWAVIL
Sequence of UniProt Q9BY42 (Q9BY42 whole entry, looked up): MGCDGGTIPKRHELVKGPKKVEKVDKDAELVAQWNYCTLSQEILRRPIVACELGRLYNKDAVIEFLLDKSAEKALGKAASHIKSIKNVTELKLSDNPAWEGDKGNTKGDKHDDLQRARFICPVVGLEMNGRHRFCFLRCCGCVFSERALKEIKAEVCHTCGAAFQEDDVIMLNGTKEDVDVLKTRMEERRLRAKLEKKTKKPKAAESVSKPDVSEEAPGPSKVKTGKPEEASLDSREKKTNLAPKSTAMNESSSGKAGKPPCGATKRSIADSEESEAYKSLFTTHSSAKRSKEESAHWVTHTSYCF
Sequence of UniProt Q06609 (Q06609 whole entry, looked up): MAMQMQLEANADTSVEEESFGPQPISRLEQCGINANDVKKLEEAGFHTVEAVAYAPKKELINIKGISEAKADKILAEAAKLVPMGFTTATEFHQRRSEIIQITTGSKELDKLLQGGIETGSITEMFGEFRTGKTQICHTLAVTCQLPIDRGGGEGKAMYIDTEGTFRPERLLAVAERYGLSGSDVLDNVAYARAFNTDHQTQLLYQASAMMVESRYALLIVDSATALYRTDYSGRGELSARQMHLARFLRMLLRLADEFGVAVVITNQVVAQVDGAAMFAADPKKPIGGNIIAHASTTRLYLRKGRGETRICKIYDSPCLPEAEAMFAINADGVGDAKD
Sequence of UniProt O43819 (O43819 whole entry, looked up): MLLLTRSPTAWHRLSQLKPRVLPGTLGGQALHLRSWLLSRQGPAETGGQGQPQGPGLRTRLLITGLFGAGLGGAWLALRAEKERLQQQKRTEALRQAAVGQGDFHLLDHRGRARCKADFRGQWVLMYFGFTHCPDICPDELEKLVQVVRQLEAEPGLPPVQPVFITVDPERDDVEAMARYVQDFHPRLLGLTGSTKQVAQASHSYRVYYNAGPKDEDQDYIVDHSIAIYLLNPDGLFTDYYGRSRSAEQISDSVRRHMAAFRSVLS
Sequence of UniProt Q9BUV8 (Q9BUV8 whole entry, looked up): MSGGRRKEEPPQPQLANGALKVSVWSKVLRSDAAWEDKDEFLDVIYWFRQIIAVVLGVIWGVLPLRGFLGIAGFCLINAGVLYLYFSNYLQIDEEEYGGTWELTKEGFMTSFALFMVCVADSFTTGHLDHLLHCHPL
Sequence of UniProt Q9NRX5 (Q9NRX5 whole entry, looked up): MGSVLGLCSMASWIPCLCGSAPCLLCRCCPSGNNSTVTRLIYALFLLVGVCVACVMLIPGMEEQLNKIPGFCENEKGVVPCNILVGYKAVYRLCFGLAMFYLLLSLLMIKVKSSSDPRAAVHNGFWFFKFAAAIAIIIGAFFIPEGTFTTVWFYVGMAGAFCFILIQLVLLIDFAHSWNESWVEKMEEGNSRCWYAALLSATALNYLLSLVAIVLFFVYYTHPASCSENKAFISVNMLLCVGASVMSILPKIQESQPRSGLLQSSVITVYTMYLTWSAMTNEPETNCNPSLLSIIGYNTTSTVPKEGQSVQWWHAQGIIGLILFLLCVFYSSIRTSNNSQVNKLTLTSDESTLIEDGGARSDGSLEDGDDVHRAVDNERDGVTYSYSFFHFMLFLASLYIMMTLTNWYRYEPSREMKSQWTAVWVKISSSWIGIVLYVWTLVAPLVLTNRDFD
Sequence of UniProt Q8IZQ5 (Q8IZQ5 whole entry, looked up): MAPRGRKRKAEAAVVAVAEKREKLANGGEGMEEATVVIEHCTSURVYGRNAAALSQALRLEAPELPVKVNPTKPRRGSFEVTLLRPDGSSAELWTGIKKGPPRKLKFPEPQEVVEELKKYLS
Sequence of UniProt Q7L099 (Q7L099 whole entry, looked up): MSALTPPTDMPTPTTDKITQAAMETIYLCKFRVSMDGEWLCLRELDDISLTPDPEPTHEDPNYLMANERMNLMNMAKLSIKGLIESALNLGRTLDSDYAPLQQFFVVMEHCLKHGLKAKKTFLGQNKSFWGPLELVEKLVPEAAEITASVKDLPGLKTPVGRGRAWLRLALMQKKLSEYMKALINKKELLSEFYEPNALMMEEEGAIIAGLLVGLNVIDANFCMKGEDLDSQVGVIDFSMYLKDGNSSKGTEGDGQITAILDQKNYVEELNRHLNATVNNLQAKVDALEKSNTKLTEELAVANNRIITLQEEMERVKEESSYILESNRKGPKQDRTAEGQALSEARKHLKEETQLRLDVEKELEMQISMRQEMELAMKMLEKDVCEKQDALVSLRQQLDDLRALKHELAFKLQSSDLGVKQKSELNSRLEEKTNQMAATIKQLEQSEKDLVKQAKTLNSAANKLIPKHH

Compound in the experiment: CC[C@@H]1C(=O)N(C)c2cnc(Nc3ccc(C(=O)N[C@H]4CC[C@H](N5CCN(CC6CC6)CC5)CC4)cc3OC)nc2N1C(C)C [volasertib]
The experiment is described as follows: log2 fold change, soluble protein after heating vs DMSO (PISA); higher = thermal stabilisation; K562 cells, 10 uM, 30 min; active = over 0.2 and 3.5 SD of the protein, either way, in both replicates (recomputed). An outline of the steps:
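K562 cells at 2×10^6 cells/mL were exposed to 10 μM compound for 30 min, then aliquots were heated for 3 min across 48°C-58°C, pooled, and extracted in PBS containing 0.5% NP-40 at 4°C. The supernatant after 21,000xg for 90 min was taken as soluble protein and measured by TMTpro 16plex LC-MS/MS with channel sums equalised. Thermal stability is reported relative to control samples, with values from duplicates. Fold changes are given on a log2 scale.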
Regarding RAD51 (UniProt Q06609), the log2 fold change is 0.113 (inactive). Consider SERINC1 (UniProt Q9NRX5), for which the log2 fold change was 0.025 (inactive).

For SCO2 (UniProt O43819), the log2 fold change is -0.346 (inactive). Consider SELENOH (UniProt Q8IZQ5), for which the log2 fold change is 0.01 (inactive). In the case of RPS25 (UniProt P62851), the log2 fold change is 0.338 (inactive).

Consider RTF2 (UniProt Q9BY42), for which the log2 fold change was -0.45 (active). On to RAB5IF isoform 5 (UniProt Q9BUV8), for which the log2 fold change was 0.036 (inactive). In the case of SIK3 (UniProt H0Y4E8), the log2 fold change was -0.109 (inactive). The result for RPAIN isoform 8 (UniProt Q86UA6) reads -0.718 (active); that for RUFY3 isoform 3 (UniProt Q7L099), -0.149 (inactive); that for RCOR3 isoform 3 (UniProt Q9P2K3), -0.068 (inactive).
